HCMV antiviral = blocks human cytomegalovirus replication; HFF cells, HCMV-luciferase reporter, 72 h; active compounds read low; activity change, negative = inhibition, % at 57.5 µM; 4.5% of 410,000 active; in the data active means activity change below about -60%; inconclusive means no clear call, values can overlap the other calls; inactive means above about -39%
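Screen run at 2 compound doses on HFFs infected with reporter HCMV, MOI 1 PFU/cell. Luciferase activity from cell lysates at 72 h post infection gave inhibition relative to buffer-only and Salinomycin wells.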
FMDV inh = foot and mouth disease virus antiviral activity; FMDV antiviral cell-based qHTS; Potency, µM (highest dose often 57.9 µM), most hits filed as inhibitors; 1.2% of 410,000 active; AID 1159524; calls by dose curve; tested in HEK293T cells; further: read-out not given here; nearly all actives have a fitted effect of over 45% in size
SARS PLpro yeast = blocks SARS-CoV papain-like protease in a yeast assay; Potency, µM (top dose mostly 32.9 µM), hits mostly activators; S. cerevisiae expressing SARS-CoV PLpro, growth rescue; 0.19% of 330,000 active; AID 485353; calls by dose curve; further: nearly all actives have a fitted effect of over 55% in size
LASV entry inh = inhibitors of Lassa virus binding or cell entry; 1.2% of 300,000 active; Potency, µM (highest dose often 37.9 µM), usual class: inhibitors; Lassa virus pseudotype entry inhibition, cell reporter; calls by dose curve; tested in HEK293 cells; further: nearly all actives have a fitted effect of over 50% in size
HCV inhibitor = HCV inhibition; Huh7.5.1 HCVcc-Cre infection, luciferase reporter, 44 h; Potency, µM (titrated, usually from 41.8 µM), hits mostly inhibitors; 3.4% of 340,000 active; active means well fitted inhibition curve with a large enough effect; inconclusive means small, poorly fitted or top-dose-only effect, or another doubt; inactive means no such curve, though single readings can be large or run the other way
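After 44 h co-culture of compound, cells and HCVcc-Cre (~0.5 moi), substrate is added for 15 min at room temperature and luciferase measured over 15 sec. Cells were seeded at 1,000/well and pre-cultured 4 h.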
Marburg entry inh = inhibitors of Marburg virus binding or cell entry; Marburg virus pseudotyped entry inhibition, cell reporter; Potency, µM (doses to about 37.8 µM), usual class: inhibitors; 1.8% of 300,000 active; AID 540276; calls by dose curve; tested in HEK293 cells
A number is an active result; i = inactive; ? = inconclusive; nt = not tested or not shown; [ ] = dose if it differs, or a comment. A selection: hits, their analogues and other compounds. The true share with any hit is near 8%.

SMILES | HCMV antiviral | FMDV inh | SARS PLpro yeast | LASV entry inh | HCV inhibitor | Marburg entry inh
C=C1C(=O)OC2C=C(CO)C3OC3C3OC3(C)CC(OC(=O)/C(=C/C)COC(C)=O)C12 (stereo unspecified) | -100 | 7.9µM | nt | ? | ? | 2.5µM
Cc1nc2ccccc2n1C(c1cccnc1)c1nc2ccccc2[nH]1 (stereo unspecified) | -79 | i | nt | nt | nt | nt
[O-][n+]1onc2c1CCc1c-2nc(-c2ccccc2)n1OCc1ccccc1 | i | i | i | i | i | i
CCNc1ncc2nc(-c3ccc(F)cc3)c(=O)n(CCc3ccccc3)c2n1 | nt | i | nt | nt | nt | nt
C[C@@H]1CN([C@H](C)CO)C(=O)CCCn2nncc2CO[C@@H]1CN(C)S(C)(=O)=O | i | i | nt | nt | nt | nt
COC(=O)C1=C(c2ccc(OC(F)(F)F)cc2)C[C@@H]2CC[C@H]1N2C(=O)NCCc1ccccc1 | ? | i | i | nt | ? | nt
CC(=O)c1ccc(NC(=O)c2cc3c(=O)oc4ccc(C)cc4c3s2)cc1 | -93.0 | i | nt | i | nt | i
Cc1ccccc1NC(=O)c1c(NC(=O)c2ccncc2)sc2c1CCC(C(C)(C)C)C2 (stereo unspecified) | i | ? | nt | i | nt | i
CCOc1ccc(NC(=O)C(Cc2ccccc2)N2C(=O)c3cccc4cccc(c34)C2=O)cc1 (stereo unspecified) | -99 | i | i | ? | ? | ?
CCCCc1nc2ccccc2c(=O)n1NC(=O)c1c(O)c2c(n(CC(C)C)c1=O)CCCC2 | -79 | i | ? | i | i | i
COc1ccc(-c2c(C)nn3c(C(F)(F)F)cc(-c4ccc(Br)cc4)nc23)cc1 | i | i | nt | i | nt | i
CCC(C)NC(=O)CCCc1nnc2n(CC(C)C)c(=O)c3sccc3n12 (stereo unspecified) | ? | i | nt | i | nt | nt
Cc1ccc2nc(-c3ccccc3)cn2c1 | -65.8 | 1.78µM | i | 0.316µM | i | 0.447µM
CC(C)=CCCC1(C)C=Cc2c(O)c3c(c(CC=C(C)C)c2O1)OC12C(=CC4CC1C(C)(C)OC2(C/C=C(/C)C(=O)O)C4O)C3=O (stereo unspecified) | nt | 10µM | nt | nt | nt | nt
COc1cc2c(cc1OC)C1O[C@](CCCCN3C(=O)c4ccccc4C3=O)(C2)OC2=C1C(=O)c1ccccc1C2=O | nt | nt | i[6.58 µM] | nt | nt | nt
CCn1c(C)c(P(c2ccccc2)c2ccccc2)[n+]2ccccc12 | -61 | ? | i | i | i | ?
CCCCC(CC)CNC(=O)c1ccc(Cn2c(=O)[nH]c3cc(OC)c(OC)cc3c2=O)cc1 (stereo unspecified) | i | i | nt | ? | nt | i
CCNc1nc2c(c(=O)n(C)c(=O)n2C)n1CC(O)COc1ccccc1 (stereo unspecified) | i | 22µM | nt | i | nt | i
COc1ccc(OC)c(CCNC(=O)CCc2cn(Cc3cc(C)ccc3C)c3ccccc23)c1 | i | i | nt | i | nt | nt
CCCn1cc(S(=O)(=O)c2ccc(F)cc2)c(=O)c2cc(OCC)ccc21 | -67 | i | i | nt | i | nt
Cc1ccc(-c2cc(C(F)F)n3ncc(C(=O)Nc4c(C)nn(Cc5c(Cl)cccc5Cl)c4C)c3n2)cc1 | -76.6 | i | i | ? | i | i
CN(C)c1cc(C(F)(F)F)nc(-c2ccccn2)n1 | i | i | i | ? | i | i
CN(C)/C=N/c1nc(-c2ccc3c(c2)OCO3)cs1 | i | i | i | ? | ? | i
CN(CC(=O)Nc1c(Cl)cccc1Cl)C(=O)CCC(=O)c1ccccc1 | i | i | i | i | i | i
COc1ccc(C(=O)c2c(N)sc3c2CCN(C(=O)OC(C)(C)C)C3)cc1 | -83.8 | ? | i | ? | ? | ?
SMILES | HCMV antiviral | FMDV inh | SARS PLpro yeast | LASV entry inh | HCV inhibitor | Marburg entry inh
O=C(c1cc2nc(-c3cccs3)cc(C(F)(F)F)n2n1)N1CCCc2ccccc21 | ? | i | i | ? | 10µM | ?
COc1ccccc1C1=Nn2c(nc3sc(C(=O)Nc4ccccc4Cl)c(C)c3c2=O)SC1 | ? | i | nt | i | nt | i
COc1cc(C(=O)N/N=C/c2ccsc2C)cc(OC)c1OC | -79 | i | i | ? | ? | ?
CC1CCN(CC(=O)c2ccccc2Cl)CC1 | i | i | i | i | i | i
COc1ccccc1NC(=O)c1cc2n(n1)C(C(F)(F)F)CC(c1ccc3c(c1)OCO3)N2 (stereo unspecified) | i | i | i | ? | ? | ?
Cc1ccc(-c2cc(C(F)F)n3ncc(C(=O)Nc4c(C)nn(Cc5ccccc5Cl)c4C)c3n2)cc1 | -95.4 | ? | i | i | ? | i
COc1cccc(CNC(=O)Cn2cc3c(n2)-c2c(oc(C(=O)N4CCCC4)c2C)CC3)c1OC | ? | ? | nt | i | nt | nt
COC(=O)N1CCN(C(=O)Cc2ccc(Cl)c(Cl)c2)C(CN2CCCC2)C1 (stereo unspecified) | nt | i | i | ? | nt | 11µM
CN(C)CCNC(=O)c1cccc(-c2cc(NC=O)c3ncc(-c4cccc(C(F)(F)F)c4)n3c2)c1 | -61 | i | nt | nt | nt | nt
COc1cccc(CN2CCc3nnc(CCc4ccccc4)n3CC2)c1OC | nt | i | nt | nt | nt | nt
O=C(NCc1ccc(F)cc1)c1ccc2c(O)c(S(=O)(=O)c3ccccc3)c(=O)[nH]c2c1 | i | i | nt | i | nt | nt
COc1ccc(C(=O)N/N=C/c2ccccc2OC(=O)c2ccccc2)cc1 | -97 | i | i | ? | ? | 13µM
NC(=O)C1CCN(C(=O)c2ccccc2CCc2ccccc2)CC1 | i | i | i | i | i | ?
CCCCNC(=O)CCc1c(C)nc2nc(-c3cc(OC)cc(OC)c3)nn2c1C | -95.2 | i | i[6.58 µM] | i | i | i
COc1ccccc1NC(=S)N1CCC(c2nc3cc(C)c(C)cc3[nH]2)CC1 | i | nt | i | i | i | i
O=[N+]([O-])c1cc(Cl)cc(/C=N\Nc2ccccn2)c1O | -102.7 | i | i | ? | ? | ?
Cn1c(NCc2ccco2)nc2c1c(=O)n(Cc1ccc(Cl)c(Cl)c1)c(=O)n2C | i | 32µM | i | i | i | i
CC(=O)Nc1cc(-c2ccc(N3CCN(C)CC3)cc2)cn2c(-c3ccc(S(C)(=O)=O)cc3)cnc12 | i | i | nt | nt | nt | nt
CSc1nc(NNC=O)cc(Oc2ccc(NC(C)=O)cc2)n1 | i | i | i | nt | i | nt
CCCCCn1c(=O)[nH]c2cc(C(=O)N3CCN(c4ccc(F)cc4)CC3)ccc2c1=O | -76.0 | ? | nt | i | ? | i
CC(C)(C)C1CCC(C(=O)OCC(=O)Nc2ccc3[nH]c(=O)[nH]c3c2)CC1 (stereo unspecified) | -72.2 | i | i | i | i | ?
CN1c2ccccc2Oc2c(c(=O)n(C)c(=O)n2C)C1c1cccc([N+](=O)[O-])c1 (stereo unspecified) | i | i | i | i | 3.5µM | ?
CCCn1c2c(c(O)c(C(=O)Nc3ccccc3)c1=O)CCCC2 | i | i | i | i | 10µM | i
COC(=O)C1=C(c2ccc(S(C)(=O)=O)cc2)C[C@@H]2CC[C@H]1N2C(=O)NCc1ccc(F)cc1 | -63 | i | nt | nt | ? | nt
CC(=O)N1CCN(c2ccc(OCC3CO[C@@](Cn4ccnc4)(c4ccc(Cl)cc4Cl)O3)cc2)CC1 (stereo partly specified) | nt | 25µM | nt | nt | nt | nt
COC(=O)N1CCC2(CCCN(Cc3ccccc3)C2)CC1 | nt | i | nt | nt | nt | nt
CC1(C)CC2CC(C)(CN2/C=N/c2sc3c(c2C#N)CC(C)(C)NC3(C)C)C1 (stereo unspecified) | -88 | i | i | ? | ? | ?
COc1ccc(-c2noc(N3CCC(C(=O)Nc4cccc(OC)c4)CC3)n2)cc1 | i | i | i | nt | 22µM | nt
Cc1cccc(CN2C[C@]34CC[C@@H](C[C@@H]3S2(=O)=O)O4)c1 | i | i | i | nt | 7.08µM | nt
